High-throughput results as filed in PubChem BioAssay.
M1 PAM parental: nonselective calcium activators in parental CHO-K1 cells, primary screen, counter-screen for M1 PAM project, cell-based, Fluo-8 calcium fluorescence, full deck, 1536-well; hit rate 0.02% among 360,000; ATP EC20; 0% at ATP EC20, 100% at ATP max; activation, % at 3 µM;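 active means activation above the run cutoff, the mean activation of all test compounds plus 3 SD, cut at about 40% in these data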;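 further: peak over basal fluorescence ratio in a 140 s read after ATP addition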
CHO-K1 Ca antag: counter-screen for M1 antagonists: effect in parental CHO-K1 cells. ATP-induced calcium, Fluo-8 fluorescence. inhibition, % at 3 µM. hit rate 0.6% among 360,000. AID 602250;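 active means inhibition above a per-plate cutoff, the plate's mean sample inhibition plus 3 SD, cut at about 24% in these data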;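 further: 0% = DMSO plus EC80 ATP and 100% = DMSO alone without ATP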
CHRM1 agonist: human M1 muscarinic receptor agonists, primary screen, Fluo-8 calcium fluorescence, CHO-K1 cells, HTS | hit rate 0.33% among 360,000 | CHO-K1 hM1, agonist mode; 0% DMSO, 100% acetylcholine EC100 | activation, % at 3 µM | Muscarinic acetylcholine receptor M1 (Homo sapiens), P11229;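 active means activation above the run's mean compound activation plus 3 SD, cut at about 16% in these data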;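 further: peak over basal fluorescence ratio within a 140 s kinetic read after compound addition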
Target sequence (P11229 whole entry, looked up): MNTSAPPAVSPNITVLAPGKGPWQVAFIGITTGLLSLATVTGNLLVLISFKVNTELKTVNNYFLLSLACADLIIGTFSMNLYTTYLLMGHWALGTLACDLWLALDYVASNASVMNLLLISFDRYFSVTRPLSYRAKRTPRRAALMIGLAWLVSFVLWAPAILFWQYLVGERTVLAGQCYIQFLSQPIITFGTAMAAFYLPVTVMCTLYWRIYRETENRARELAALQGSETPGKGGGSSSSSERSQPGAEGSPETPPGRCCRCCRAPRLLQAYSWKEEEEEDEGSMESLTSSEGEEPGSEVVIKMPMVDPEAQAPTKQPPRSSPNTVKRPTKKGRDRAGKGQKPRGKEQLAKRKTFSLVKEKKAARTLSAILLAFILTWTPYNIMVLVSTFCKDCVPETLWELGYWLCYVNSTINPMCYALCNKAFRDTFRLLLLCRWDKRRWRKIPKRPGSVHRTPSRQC
M1 ag parental: counter-screen for M1 agonists: effect in parental CHO-K1 cells | Fluo-8 calcium fluorescence; scaled to maximal ATP response, vehicle zero | activation, % at 3 µM | hit rate 0.48% among 360,000; in the data active means activation above about 15%;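 further: untransfected CHO-K1 host cells lacking M1 receptor as counterscreen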
CHRM1 antagonist: human M1 muscarinic receptor antagonists, primary screen, CHO-K1 cells, Fluo-8 calcium fluorescence, 1536-well; CHO-K1 hM1, ACh EC80 antagonist; inhibition, % at 3 µM; hit rate 1.3% among 360,000; AID 588852, 2011;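 active means percent inhibition above its own plate's cutoff, namely the mean of that plate's compound wells plus 3 SD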;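 further: peak over basal fluorescence ratio during 140 s after agonist addition; 0% = ACh EC80 plus DMSO and 100% = DMSO alone without agonist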
CHRM1 PAM: human M1 muscarinic receptor positive allosteric modulators, primary screen, CHO-K1 cells, Fluo-8 calcium fluorescence, 1536-well; Muscarinic acetylcholine receptor M1 (Homo sapiens), P11229; CHO-K1 hM1, ACh EC20; 0% = ACh EC20, 100% = maximal ACh; activation, % at 3 µM; hit rate 0.088% among 360,000; in the data active means activation above about 19%, passing the limit was not always enough
Starred values were filed as active, the others as inactive. Only some compounds are listed: those with a hit (about 2.4% of all), similar ones and a draw of the others.

SMILES	M1 PAM parental	CHO-K1 Ca antag	CHRM1 agonist	M1 ag parental	CHRM1 antagonist	CHRM1 PAM
CN(c1ccc(C(=O)NCCSCc2ccccc2)cc1)S(=O)(=O)c1ccccc1	-9.0	24.2*	-1.6	-0.2	14.7	-7.5
CC(Sc1nnc(-c2ccncc2)n1-c1ccc(F)cc1)C(=O)NC1CC1 (stereo not drawn)	3.5	-10.1	-2.9	0.1	-1.9	2.9
Cc1cc(N2CCN(c3cccc(C(F)(F)F)c3)CC2)n2nc(C)nc2n1	7.1	9.6	-0.9	-0.1	8.2	30.9*
O=C(CCl)N(c1ccccc1)C1CCS(=O)(=O)C1 (stereo not drawn)	12.7	12.5	-3.1	22.6*	11.4	-3.2
Nc1cccc(C(=O)N/N=C/c2ccsc2)c1	-13.3	2.4	-2.3	0.3	-3.3	5.1
CN1CCN(/N=C/c2ccc(OCc3ccccc3)cc2)CC1	0.2	-5.4	-5.0	4.8	57.5*	-25.4
CC12CCC(=O)N1C(C(=O)Nc1nc(-c3cc(F)ccc3F)cs1)CS2 (stereo not drawn)	-8.3	1.5	-3.6	0.1	-2.2	-0.7
O=c1c2ccccc2nnn1CSc1nnc(COc2ccc(Cl)cc2)n1Cc1ccco1	16.3	-3.9	-3.6	0.6	-1.2	0.7
CSC1=NSC2=NC(=O)/C(=C\c3cccs3)C(=N)N12	14.9	-4.1	-6.1	1.1	0.2	2.6
CC(=O)Nc1ccc(S(=O)(=O)Nc2ccc(Cc3ccncc3)cc2)cc1	5.6	7.1	-9.2	2.0	9.5	-1.1
COC(=O)c1ccc(CN2CCC(Oc3cccc(C(=O)N4CCOCC4)c3)CC2)cc1	1.3	4.4	18.5*	2.7	83.9*	-17.8
CCCCN1C(=O)C(CC(=O)NCCc2ccccn2)CC(C(=O)N(CC)CC)=C1C (stereo not drawn)	-8.5	12.7	-1.1	0.0	-13.2	5.0
O=C1N[C@@H](c2ccccc2)COC(=O)[C@@H](Cc2ccc(F)cc2)C/C=C\C[C@@H]1CC(=O)N(CCO)Cc1ccccc1	-9.5	8.2	4.4	17.2*	32.4	-19.2
CC(C)CN1C(=O)c2ccc(C(=O)Nc3ccccn3)cc2C1=O	-6.8	9.7	-0.7	0.4	-2.6	5.5
CCCN1CCN(CCCNC(=O)c2ccc3c(c2)NC(=O)c2ccccc2S3)CC1	6.1	-5.7	-4.9	0.1	42.0*	-19.9
CCN1C(=O)[C@H]2[C@@H](c3ccc(C)cc3)N[C@]3(CCCN(Cc4ccc(F)cc4)C3=O)[C@H]2C1=O	-12.3	24.8*	-4.9	-0.6	-9.0	-0.9
CCOC(=O)c1c(C)[nH]c(C(=O)OCC(=O)Nc2cc(Cl)ccc2OC)c1C	16.6	-15.2	-2.8	-0.1	-3.0	4.8
Cc1cc2nc(C)n(CCCNC(=O)Nc3ccc(C#N)cc3)c2cc1C	19.1	-9.0	-5.7	1.1	57.2*	-22.1
CCOC(=O)c1cc(=O)c2ccc(OCC(=O)Nc3ccc(F)cc3)cc2o1	9.9	-1.4	10.5	24.9*	-8.4	8.5
CSc1ncccc1C(=O)OCC(=O)NC1CCS(=O)(=O)C1 (stereo not drawn)	-0.6	8.9	-0.5	16.4*	0.2	0.1
CCOC(=O)C(=O)N(C)c1c(CC)nc2c(OCc3cc(Cl)cc(Cl)c3)cccn12	-16.8	28.8*	-9.0	-0.5	-4.7	-4.8
Cc1ccc[n+](CC(=O)c2cc3ccccc3oc2=O)c1	21.4	-15.6	-10.9	1.9	90.4*	-35.1
CC(Oc1ccc2c(-c3ccccc3)cc(=O)oc2c1)C(=O)NC(Cc1c[nH]c2ccc(O)cc12)C(=O)O (stereo not drawn)	-14.9	26.6*	-1.4	2.8	8.6	-9.8
O=C(Nc1cccc(S(=O)(=O)N2CCOCC2)c1)c1cn(-c2ccccc2)nc1-c1ccccc1	1.4	18.2	-5.1	3.0	21.6	-15.7
CC(C)[C@H](NS(=O)(=O)c1ccc(Cl)cc1)C(=O)OCC(=O)c1c(N)n(C)c(=O)n(C)c1=O	-16.9	14.0	3.1	5.6	11.8	1.6
SMILES	M1 PAM parental	CHO-K1 Ca antag	CHRM1 agonist	M1 ag parental	CHRM1 antagonist	CHRM1 PAM
CC1CC(C)CN(CC(=O)N2CCCc3c2c(=O)oc2ccc(OCc4ccccc4)cc32)C1 (stereo not drawn)	21.4	-8.1	-5.8	0.0	1.2	-9.3
CN(C)c1ccc(/C=C/C(=O)c2cccnc2)cc1	-7.9	19.7	60.4*	64.6*	27.6	-17.7
CCN(c1ccccc1)S(=O)(=O)c1ccc(Cl)c(C(=O)N(CC2CCCO2)C2CCS(=O)(=O)C2)c1 (stereo not drawn)	4.6	-5.8	-9.6	0.2	2.2	2.0
CCCCCOc1ccc(/C(C)=N/NC2=NCCN2)cc1	4.7	-5.7	-4.1	0.5	-11.6	7.4
COc1ccc(/C=C2\SC(=S)N(CC3CCCO3)C2=O)cc1 (stereo not drawn)	-17.0	5.5	-0.3	0.3	-12.2	6.4
C=CC[n+]1ccc(/C=C2\C=Cc3cc(C)ccc3N2CC)c2ccccc21	-22.3	48.8*	-2.8	7.5	43.6*	-12.6
COc1ccccc1/C=C/CN1CCCC(CCC(=O)NCc2ccc(F)c(F)c2)C1 (stereo not drawn)	16.6	-8.2	-14.1	0.8	1.7	-19.9
COC(=O)C(C)NC(=O)C12CC3CC(C1)CC(c1ccc(C)cc1)(C3)C2 (stereo not drawn)	-10.3	7.6	-5.0	-0.8	-4.2	3.6
O=C(c1ccc2c(c1)OCCCO2)N1CCCCC1	17.3	-11.2	-4.5	1.7	-5.6	7.0
Cc1nc(S/C(=C/c2ccc(-c3cc(Cl)ccc3C)o2)C(=O)O)n[nH]1	-2.5	-2.2	-0.5	0.3	-4.5	2.5
COc1cc(/C=C2/SC(=S)N(Cc3ccccc3)C2=O)cc(Cl)c1O	-19.0	2.5	24.7*	5.9	22.9	-3.8
O=C(NCCCN1CCOCC1)C(=O)N/N=C/c1c(Cl)cccc1Cl	21.5	-12.4	-10.4	0.2	1.6	8.0
COC(=O)c1ccccc1NC(=O)CCc1ccccc1	-11.7	24.1*	-7.0	-0.2	-9.3	4.0
COC1CCC2(C)C(=CCC3C4CC(O)CC4(C)CCC32)C1 (stereo not drawn)	12.5	-14.7	0.7	2.8	23.0	-13.1
CC(=O)Nc1nc(=S)n(-c2ccccc2)[nH]1	8.3	-3.5	-3.9	0.0	4.9	-1.8
CC(OC(=O)CCCOc1ccccc1)C(=O)NC(N)=O (stereo not drawn)	-5.4	28.4*	-2.2	0.1	4.7	-5.6
CC1(C(=O)NS(=O)(=O)c2cccc(Cl)c2)CCN1C(=O)Cc1cc(F)ccc1F (stereo not drawn)	7.4	-15.2	-3.0	-0.2	3.0	-2.2
